D2 ag-1: agonists of human D2 dopamine receptor | activation, % at 2 µM | AID 485358 | HEK293 T-REx D2 cells, calcium flux agonist mode | P14416 | actives 0.53% (n = 340,000);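 active = activation over 3 SD above normal in the single-dose calcium agonist read, cut at about 30% in these data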; note: 0% is about no effect
Target sequence (P14416 whole entry, looked up): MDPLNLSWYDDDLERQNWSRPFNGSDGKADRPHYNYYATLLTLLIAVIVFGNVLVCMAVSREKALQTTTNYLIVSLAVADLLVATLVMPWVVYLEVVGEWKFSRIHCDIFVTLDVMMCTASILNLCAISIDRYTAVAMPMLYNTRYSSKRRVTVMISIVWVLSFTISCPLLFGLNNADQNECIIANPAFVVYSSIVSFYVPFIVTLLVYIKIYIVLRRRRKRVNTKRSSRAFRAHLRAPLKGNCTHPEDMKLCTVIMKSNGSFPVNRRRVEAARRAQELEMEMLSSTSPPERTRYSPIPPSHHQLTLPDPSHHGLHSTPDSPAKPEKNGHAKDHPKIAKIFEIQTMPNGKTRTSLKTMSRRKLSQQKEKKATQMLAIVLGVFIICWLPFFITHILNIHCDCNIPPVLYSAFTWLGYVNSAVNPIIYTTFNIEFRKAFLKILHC
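In this primary screen, compounds producing a positive calcium signal within 180 s of addition to tetracycline-induced, force-coupled HEK293 Trex D2 cells are flagged; cells are dye-loaded with a no-wash calcium kit beforehand.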
D2 antag: D2 dopamine receptor (human) antagonism; actives 2% (n = 340,000); inhibition, % at 10 µM; HEK293 TREx D2 cells, calcium flux, dopamine EC80; P14416; in the data active = inhibition above about 30%; inactive = below that, where a call was filed; note: 0% is about no effect
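Measurement of antagonist activity uses fluorescent calcium dye in inducible HEK293 T-REx D2 cells: 10 s baseline, compound addition with 180 s read, EC80 dopamine addition with a further 180 s read.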
D2 PAM-1: potentiates the human D2 dopamine receptor allosterically; P14416; potentiation, % (no concentration beside the values); AID 624464; DiscoveRx D2 beta-arrestin cells, luminescence, 90 min; 100% = 57 uM dopamine signal; actives 0.23% (n = 360,000); in the data active = potentiation above about 50%; inconclusive = mostly about 30% to 49%
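PathHunter beta-arrestin assay in DiscoveRx D2 cells. Compounds were added with an EC20 of dopamine (50 nM final) for 90 min at 37 deg C. Luminescence was read 1 h after detection reagent, with 57 uM dopamine as the EC100 control.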
D2 PAM-2: positively modulates the human D2 dopamine receptor allosterically. P14416. HEK293 T-REx D2, calcium flux, EC20 dopamine potentiation. potentiation, % at 10 µM. actives 0.34% (n = 340,000). AID 485347;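 active = potentiation over 3 SD above the plate norm, cut at about 30% in these data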; note: 0% is about no effect
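Using a no-wash calcium dye in inducible, force-coupled HEK293 Trex cells expressing D2, we tracked fluorescence each second for 180 s after compound, then for 180 s after EC20 dopamine to detect augmented signalling.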
D2 ag-2: agonists of human D2 dopamine receptor (beta-arrestin); P14416; DiscoveRx PathHunter D2 beta-arrestin, luminescence, 90 min; 100% = 57 uM dopamine signal; activation, % (no concentration beside the values); actives 0.084% (n = 360,000); in the data active = activation above about 40%; inconclusive = between about 15% and that limit
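Agonist mode: compounds alone added to overnight-plated D2 PathHunter cells for 90 min at 37 C, with 57 uM final dopamine (EC100) defining full response. Beta-arrestin recruitment detected by chemiluminescent reagent, read after 1 h at ambient temperature.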
* hit, by the source's call; ? = inconclusive; nt = not tested or not shown. Most compounds without a hit are left out; they make up all but 2.4% or so of the library.

SMILES	D2 ag-1	D2 antag	D2 PAM-1	D2 PAM-2	D2 ag-2
c1ccc(CNc2ccccn2)cc1	0	-6	-14	-2	1
CC1CCCCC1Nc1ncnc2sccc12 (configuration not stated)	0	36*	-6	14	6
Cc1ccccc1C(=O)NC1(C(F)(F)F)N=C(c2ccccc2)N(Cc2ccccc2)C1=O (configuration not stated)	0	nt	nt	-3	nt
COc1cc([C@H]2[C@@H]3CCCC[C@]3(O)CCN2Cc2ccccc2F)ccc1O	0	-3	-14	12	-5
COc1ccc(C(c2nnnn2C2CCCC2)N2CCc3ccccc3C2)cc1OC (configuration not stated)	0	26	-8	9	-4
CCN(c1ccccc1C)S(=O)(=O)c1cc2c3c(c1)CCN3C(=O)CC2	nt	nt	9	-3	1
O=C(N1CCN(Cc2ccccc2)CC1)C12CC3CC(CC(C3)C1)C2	-1	-20	-24	10	-3
CCOC(=O)/C(=C\C=C1/Sc2cc(OCC)c(OCC)cc2N1CC)C(C)=O	100*	65*	-9	-11	0
CCCCOc1ccc(OC(=O)c2sc3ncn(Cc4cccc(F)c4)c(=O)c3c2C)cc1	1	nt	nt	nt	nt
CCn1c(C)cc(/C=C2/SC(=S)NC2=O)c1C	6	4	-11	5	0
COc1ccc(CC(=O)OCC(=O)NCc2ccco2)cc1	0	36*	-7	-14	3
COc1ccc(Cn2c(C(=O)O)c(CNC3CCC(C)CC3)c3ccc(C)cc32)cc1 (configuration not stated)	0	nt	nt	7	nt
Cc1ccc(CNC(=O)C(C)n2c(=O)cc(-c3ccccc3)c3c(C)nn(C)c32)cc1 (configuration not stated)	-1	nt	nt	19	nt
COc1ccc(/C=N/NC(=O)c2nn(-c3ccc(C)c(C)c3)c(=O)c3ccccc23)cc1	1	45*	5	7	-4
CCOC(=O)c1cccc(NC(=O)c2cc3ccccn3n2)c1	nt	nt	nt	5	nt
COC(C[C@H]1O[C@@H]1[C@@H](O)[C@H](C)OCc1ccccc1)OC	0	36*	-1	8	-1
Cc1c(/C=C(\C#N)C(=O)NCc2ccccc2)cc(C#N)n1C	0	37*	-19	-18	-6
CC(C)/C=C1\CC/C(=C\c2ccc(N(C)C)cc2)C1=O	92*	27	-4	-7	-4
Cc1ccccc1Nc1nc(N)nc(COC(=O)CCS(=O)(=O)c2ccccc2)n1	2	32*	-4	-13	1
CC1CCN(CCCOc2ccc(Cl)cc2Br)CC1	0	34*	-29	-26	-5
Cc1cccc(NCc2nnc3n2CCCCC3)c1C	0	nt	nt	-12	nt
COc1ccc(Cl)cc1NC(=O)CSc1nnc(C2CC2)n1N	0	-10	-8	31*	-2
C=CCOC(=O)C1=C(C)OC(N)=C(C#N)C1c1c(C)nn(-c2ccccc2)c1Cl (configuration not stated)	0	44*	-14	-10	0
O=c1cc(C(F)(F)F)oc2c1ccc1ccccc12	3	34*	-5	4	-1
Cc1ccc(O)c(C=Nc2cc(C)ccc2O)c1	nt	nt	58*	nt	7
SMILES	D2 ag-1	D2 antag	D2 PAM-1	D2 PAM-2	D2 ag-2
CC(CN(C)C)CN1c2ccccc2CCc2ccccc21 (configuration not stated)	4	73*	-5	-24	-8
COc1ccccc1NC(=O)CSC1=Nc2ccccc2C2=NC(CCC(=O)NCc3cccs3)C(=O)N12 (configuration not stated)	0	nt	nt	-13	nt
Cc1ccc(S(=O)(=O)N(C)C)cc1NC(=S)NC(=O)C12CC3CC(CC(C3)C1)C2	-1	9	10	4	1
Cc1cccc(NC(=S)NCC(c2ccccc2)N(C)C)c1 (configuration not stated)	0	38*	-12	nt	-1
CCCCC1CCC(C(=O)N2CC(=O)Nc3ccc(Cl)cc3C2c2ccc(F)cc2)CC1 (configuration not stated)	0	nt	nt	-6	nt
CCCCCc1cc(=O)oc2c(C(CCN3CCN(c4ccccc4)CC3)c3ccc4c(c3)OCO4)c(OC)cc(OC)c12 (configuration not stated)	17	50*	2	-9	14
O=[N+]([O-])c1ccc(/C=N/n2cnc3ccccc32)s1	1	-12	64*	8	?
COc1cc(C(C)=O)ccc1OCCN1CCC(Cc2ccccc2)CC1	0	-15	-20	-12	-6
CCOc1ccc(OCC)c(Nc2nc3ccc(Cl)cc3n3cnnc23)c1	nt	nt	nt	-2	nt
OCCN1CCN(Cc2cc(Cl)c3cccnc3c2O)CC1	0	3	-24	-9	1
CC1CCCN(CCCNC(=O)c2ccc3c(c2)N(Cc2ccc(F)cc2)C(=O)c2ccccc2S3=O)C1 (configuration not stated)	2	74*	-39	-19	-9
O=C(N/N=C/c1cc2c(cc1Br)OCO2)c1cc2ccccc2o1	-1	80*	-54	-25	-3
COc1ccc(CCNC(=O)Cn2nc(C)c3c(C)n(-c4ccc(C)cc4)nc3c2=O)c(OC)c1	-1	nt	nt	nt	nt
O=C(CC1C(=O)N(c2ccccc2)C(=O)N1CCC1=CCCCC1)Nc1ccc(F)cc1 (configuration not stated)	0	nt	nt	-24	nt
O=C(Nc1ccc(O)cc1C(=O)O)c1cccs1	0	35*	10	25	-1
Cc1cc(C)cc(NC(=O)C(=O)NCC(c2cccnc2)N2CCc3ccccc32)c1 (configuration not stated)	-1	nt	nt	5	nt
CC(NC(=O)c1ccco1)C(c1cccs1)N1CCN(c2ccccc2F)CC1 (configuration not stated)	-1	22	8	38*	-1
CC(C)[C@@H](COc1ccccc1)N1CCN(Cc2ccccc2)CCC1=O	-2	-19	6	1	3
COc1cc(C2CC(=O)Oc3c(C(CCN4CCN(c5ccccc5)CC4)c4ccc(N(C)C)cc4)c(OC)cc(OC)c32)cc(OC)c1OC (configuration not stated)	0	-3	-15	-9	15
COC(=O)c1ccc(NC(=S)NCCC2=CCCCC2)cc1	0	55*	-19	-16	-1
CCC(C)(C)NC(=O)CN(Cc1ccc2c(c1)OCO2)C(=O)CCC(=O)Nc1cc(C)ccn1	0	42*	-8	13	-5
Cc1ccc(Oc2cc([N+](=O)[O-])cc3c2C(=O)Nc2ccccc2O3)cc1	2	30*	6	14	2
O=c1c2ccccc2nc(SCc2ccc([N+](=O)[O-])cc2)n1-c1ccccc1	nt	-3	-5	-4	3
Cc1ccc(S(=O)(=O)Nc2cc(=O)[nH]c3c2CCC3)cc1	-3	37*	-4	-21	-5
COC(=O)c1ccc(CSc2c(C(C)C)cnc3c2c(=O)n(C)c(=O)n3C)cc1	0	nt	nt	3	nt

Screening data deposited in PubChem BioAssay by National Center for Advancing Translational Sciences (NCATS).
